The results in this text go back to PubChem BioAssay AID720518 (National Center for Advancing Translational Sciences (NCATS), 2013).

Results filed as inconclusive are left out. Unmarked numbers belong to inactive results. The call rests on the fitted dose curve.

This assay in a line: qHTS for Inhibitors of Cell Surface uPA Generation: Wild-type Protective Antigen (WT-PrAg) Counterscreen for Cherry-picked Compounds. Further: 0% is about no effect. Particulars: cells, WT protective antigen toxicity counterscreen; series mostly up to 115 µM; activity (protection): at the top concentration. A general note: In qHTS, concentration-response curves come from the screen itself.
As to `COc1ccccc1N1CCN(C2CC(=O)N(c3ccccc3)C2=O)CC1` (configuration not stated), the “activity (protection)” value was -1.25%.

Consider `CC1CC(C)CN(CCCNC(=O)CN2C(=O)CSc3ccc(S(=O)(=O)N4CCOCC4)cc32)C1` (configuration not stated), for which the “activity (protection)” value was 0.935%.

As to `COC(/C=C/Nc1ccc(Cl)cc1)=C(C#N)C#N`, the “activity (protection)” value was 0.456%.

Consider `Cc1cccc(N2C(=O)c3cccc(Oc4ccc(Cl)cc4)c3C2=O)c1`, for which the “activity (protection)” value was 0.86%.

For the compound `Cc1cc(C)cc(NC(=O)Cc2ccc(NC3=NC4CS(=O)(=O)CC4S3)cc2)c1` (configuration not stated), the “activity (protection)” value was 0.0867%.

For `C=CCn1c(SCCN2C(=O)c3ccccc3C2=O)nc2scc(-c3ccc(F)cc3)c2c1=O`, the “activity (protection)” value is 4.05%.

`C[C@@H](CSc1ccccc1)CN1CC[C@H](O)CCC1=O`: the “activity (protection)” value is 0.0232%.

As for `N/C(=N/OC(=O)c1ccccc1F)c1nonc1N`, the “activity (protection)” value is -1.6%.

In the case of `COc1ccccc1CCNC(=O)C(=O)NCC1OCCN1S(=O)(=O)c1ccc(OC)c(OC)c1` (configuration not stated), the “activity (protection)” value was -0.951%.

Consider `CC(=O)c1ccc(NC(=O)Nc2ccc(Br)cc2C)cc1`, for which the “activity (protection)” value was 1.01%.

`Cc1nc(SCc2nc3ccccc3[nH]2)c2oc3cc([N+](=O)[O-])ccc3c2n1`: the “activity (protection)” value is -2.07%.

`CN(C)C(=S)Nc1ccc(S(=O)(=O)N2CCCCC2)cc1`: the “activity (protection)” value was -0.577%.

For the compound `Cc1ccc(C(=O)NNC(=O)CNc2cccc(Cl)c2)cc1`, the “activity (protection)” value is -0.357%.

For the compound `Cc1ccccc1O`, the “activity (protection)” value was -0.342%.

For the compound `O=C(Nc1ccc(S(=O)(=O)N2CCOCC2)cc1)c1cc(-c2ccccc2O)n[nH]1`, the “activity (protection)” value was -0.407%.

`O=C(c1cc(COc2c(F)cccc2F)on1)N1CCc2ccccc2C1`: the “activity (protection)” value was -1.56%.

For the compound `C/C=C/C(=O)Nc1cccc(C2=NOC3(C2)C[C@@H](C(N)=O)N(C(=O)c2cc([N+](=O)[O-])cc([N+](=O)[O-])c2C)C3)c1` (some centres not stated), the “activity (protection)” value was -1.15%.
